Bioassay records: PubChem, The Scripps Research Institute Molecular Screening Center
Most compounds without a hit are left out; they make up all but 3.4% or so of the library.
MITF inh: inhibitors of human MITF. inhibition, % at 2.6 µM. hit rate 0.91% among 650,000. AID 1259374. O75030. AlphaScreen MITF homodimerization, bead proximity signal; in the data active = inhibition above about 50%
GPR151 activ: activates the human receptor GPR151; PathHunter beta-arrestin GPR151 cells, luminescence; Q8TDV0; activation, % at 11.2 µM; hit rate 1% among 650,000; in the data active = activation above about 4.9%
Target sequence (Q8TDV0 whole entry, looked up): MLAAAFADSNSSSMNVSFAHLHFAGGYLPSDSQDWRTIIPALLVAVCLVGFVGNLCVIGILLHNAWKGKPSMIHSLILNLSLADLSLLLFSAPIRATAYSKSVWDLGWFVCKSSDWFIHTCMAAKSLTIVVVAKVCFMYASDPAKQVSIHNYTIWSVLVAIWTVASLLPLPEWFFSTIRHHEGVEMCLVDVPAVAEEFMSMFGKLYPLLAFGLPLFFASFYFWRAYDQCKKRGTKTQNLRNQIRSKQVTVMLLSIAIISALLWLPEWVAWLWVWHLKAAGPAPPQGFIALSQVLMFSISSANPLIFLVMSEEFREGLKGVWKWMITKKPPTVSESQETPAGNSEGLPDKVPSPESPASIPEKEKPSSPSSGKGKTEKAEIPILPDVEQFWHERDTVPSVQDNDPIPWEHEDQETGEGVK
FBW7 act: activators of human E3 ligase FBW7; Q969H0; AlphaScreen FBW7–phospho-cyclin E peptide binding, activator screen; normalized activity (activation), % at 26.1 µM; hit rate 0.13% among 650,000; AID 1259310; in the data active = normalized activity above about 1.9%;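 note: purified mutant Fbw7 with reduced substrate affinity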
TEAD-YAP block: TEAD-YAP interaction inhibition; HEK-TIYL cells, TEAD-Gal4/YAP UAS-luciferase luminescence; inhibition, % at 9.12 µM; hit rate 1.4% among 640,000; in the data active = inhibition above about 32%
Hits are given with their value; - = inactive.

SMILES | MITF inh | GPR151 activ | FBW7 act | TEAD-YAP block
CCOC(=O)C1CCN(c2ccc([N+](=O)[O-])cc2C(=O)Nc2cc(OC)cc3cccnc23)CC1 | - | - | 2.1 | -
O=C(/C=C/Nc1ccccc1[N+](=O)[O-])c1ccccc1 | - | - | - | 67
COc1ccc(NC(=O)c2cc3ccc(O)cc3oc2=Nc2ccc(C(=O)O)cc2)cc1 | - | - | - | 36.2
O=C(CN1CCCC1)N/N=C/c1c(O)ccc2ccccc12 | 58 | - | - | 88
COc1cc(C(=O)/C=C/Nc2cccc(F)c2)cc(OC)c1OC | - | - | - | -
O=C(Nc1ccc(N2CCOCC2)cc1)c1ccc2nc(Nc3ccc(N4CCOCC4)cc3)sc2c1 | - | - | - | -
Cc1cc(C(=O)N/N=C\c2ccc(Cl)cc2Cl)c(C)o1 | - | - | - | -
Cn1ncc(Cl)c1C(=O)Nc1ccc2nc(NC(=O)C3CCCCC3)sc2c1 | - | - | - | 57.3
Cc1ccc(C(=O)OCC(=O)c2ccccc2)cc1S(=O)(=O)N1CCOCC1 | - | - | - | -
COCCNC(=O)C1c2ccccc2C(=O)N(C2CCCCC2)C1c1ccc(OC)cc1 (stereo not given) | - | - | - | -
COC(=O)c1ccc(C(=O)Nc2sc3c(c2C#N)CCCC3)cc1 | - | - | - | -
CCN(CC)CCCOc1ccccc1[N+](=O)[O-] | - | - | - | -
Clc1ccccc1CN1c2ccccc2N(Cc2ccccc2Cl)C1c1ccccc1Cl | - | - | - | 81
Cc1cc(C)c2cc3c(N)c(C(=O)Nc4nccs4)sc3nc2c1 | - | - | 5.4 | -
Cc1ccc(S(=O)(=O)Nc2ccccc2C(=O)Nc2nc(-c3ccc(F)cc3)cs2)cc1 | - | - | - | 54
CC(C(=O)N(C)C1CCCCC1)N1C(=O)c2ccccc2C1=O (stereo not given) | - | - | - | -
CC(=O)c1c(Nc2ccc(O)cc2)oc(C)cc1=O | - | - | - | -
O=C(Nc1ccccc1C(F)(F)F)c1nn2c(C(F)(F)F)cc(-c3cccs3)nc2c1Cl | - | - | - | -
Cc1ccccc1OCCCC(=O)Nc1nnc(C(C)C)s1 | - | - | - | -
Cc1cccc(-c2nc(CS(=O)CC(=O)NC(C)C)c(C)o2)c1 (stereo not given) | - | - | - | -
CCn1c(C)cc(/C=C2/NC(=O)N(c3ccccc3)C2=O)c1C | - | - | - | 33
N#Cc1ccsc1NC(=O)c1ccccc1 | - | - | - | -
Nc1ccc(-c2nc3cc(N)ccc3o2)cc1 | - | - | - | 49
CCN(CC)Cc1ccc(NC(=O)c2cccc(F)c2)cc1 | - | - | - | -
CCOC(=O)C1=C(C)NC2=C(C(=O)CCC2)C1c1coc2ccc(Cl)cc2c1=O (stereo not given) | - | - | 2.3 | -
SMILES | MITF inh | GPR151 activ | FBW7 act | TEAD-YAP block
Cc1ccc(-n2c(C)cc(/C=C3/C(=N)N4C=CSC4=NC3=O)c2C)c(C)c1 | - | - | - | 64
COc1cc(=O)n2c(c1C(=O)N(C)Cc1nccs1)CCN(CC(C)C)CC2 | - | - | - | -
COc1ccc(C2(CC(=O)N3CCCC(O)C3)CC(=O)N(CCC(C)C)C2=O)cc1 (stereo not given) | - | - | - | -
Nc1ccc2oc(-c3cc(Cl)ccc3Cl)nc2c1 | - | - | - | -
COc1cnc(Nc2ccc(N3CCOCC3)cc2)nc1Nc1ccccc1C(N)=O | - | - | - | 55
Cc1[nH][nH]c(=O)c1C(c1ccc(OC(C)C)cc1OC(C)C)c1c(C)[nH][nH]c1=O | - | - | - | -
COc1cc(Nc2cc(C)nc(Nc3cccc(N(C)C)c3)n2)cc(OC)c1OC | - | - | - | 48
CN(C)CCNC(=O)c1cccc(CN(C(=O)c2nc3ccc(-c4cn[nH]c4)cc3s2)C2CC2)c1 | - | - | - | -
COc1ccccc1-c1csc(NC(=O)/C=C/c2ccccc2)n1 | - | - | - | -
N#Cc1ccccc1S(=O)(=O)NCC(=O)Nc1ccc2c(c1)OCO2 | - | - | - | 44
CC(C)(C)c1ccc(NC(=O)c2cnc3ccccn23)cc1 | - | - | - | 55
COc1ccc(C(=O)/C=C/Nc2cc(C)ccn2)cc1 | - | - | - | 35.6
Cc1cccc(NC(=O)N2CCC(c3nnc(C4CC4)s3)CC2)c1 | - | - | 3.1 | -
C=CCNc1nc2c(c(=O)n(C)c(=O)n2C)n1CCC(C)C | - | - | - | 33
Cc1nc2sc3c(c2c(=O)n1Cc1ccc(C(C)(C)C)cc1)CCCC3 | - | - | - | -
COc1ccc(Nc2nc(-c3ccccn3)cs2)cc1 | - | - | - | 43
CCOC(=O)C1CCCN(c2c(N3CCN(c4cccc(Cl)c4)CC3)c(=O)c2=O)C1 (stereo not given) | - | - | - | -
Oc1ccccc1CNCc1ccccn1 | 76.5 | - | - | -
COc1ccc(N(C)C2=NS(=O)(=O)c3ccccc32)cc1 | - | - | - | 45
CSc1ccc(CN2CCCC(CNC(=O)c3cccnc3)C2)cc1 (stereo not given) | - | - | - | -
CCOc1cc([N+](=O)[O-])c2[nH]c(C(=O)O)c(C)c2c1 | - | - | - | 45
CCCOc1ccc(-c2csc(NC(=O)CC)n2)cc1 | - | - | - | -
O=C(NCCCN1CCOCC1)c1ccc([N+](=O)[O-])o1 | - | - | - | -
C=CCN1C(=O)C2(NC(=O)c3ccccc3N2)c2ccccc21 (stereo not given) | - | - | - | 65.6
CC(=O)c1cccc(-c2nc(NCCCN3CCCC3=O)c3ncn(-c4ccccc4)c3n2)c1 | - | - | - | 58
SMILES | MITF inh | GPR151 activ | FBW7 act | TEAD-YAP block
Cc1cc(C(=O)NC(C)C(C)(C)C)no1 (stereo not given) | - | - | - | -
COc1ccc(N2CCN(C(=O)c3ccc(CS(=O)c4ccccc4)o3)CC2)cc1 (stereo not given) | - | - | - | 46
Cc1ccccc1CSc1nc(-c2cccs2)ccc1C#N | - | - | - | 53
CN1CCN(C(=O)c2cn(C)c3ccc(S(=O)(=O)N4CCCC4)cc3c2=O)CC1 | - | - | - | -
O=C(CSc1ncn[nH]1)NC(=O)NCc1ccccc1 | - | - | - | -
CCc1sc(NC(=O)CN2CCCC2)nc1-c1ccccc1 | - | - | - | -
CCn1c(=O)cc(N2CCN(c3cccc(Cl)c3)CC2)[nH]c1=O | - | - | - | 68
Cc1ccccc1Oc1nc2c(C)cccn2c(=O)c1/C=C(\C#N)C(=O)NC1CCCC1 | - | - | - | -
CC(=O)N[C@@H](C)C(=O)N1CCCC(c2nc(C)ncc2-c2ccc(F)cc2)C1 (stereo not given in full) | - | - | - | -
COc1cc(Nc2nc(Nc3nc4ccccc4n3C)nc3c2ncn3-c2ccsc2)cc(OC)c1OC | - | - | - | 36.9
COc1ccc(C(=O)Nc2cc(Nc3ccccc3C(N)=O)ccn2)cc1 | - | - | - | 37
COCCCN1C(=O)c2[nH]nc(-c3ccccc3O)c2C1c1cccc(Cl)c1 (stereo not given) | - | - | - | 36
Nc1nc2ccccc2n1C(=O)c1ccc(Cl)cc1 | - | - | - | 70.7
CC(NC(=O)Cn1cnc2sc3c(c2c1=O)CCCC3)c1ccccc1 (stereo not given) | - | - | - | -
COc1cccc(/C=N/NC(=O)c2cc(C34CC5CC(CC(C5)C3)C4)[nH]n2)c1O | - | - | - | 40.5
CN1CCN(c2ccc(-c3nc(NCCO)c4ncn(-c5ccsc5)c4n3)cc2)CC1 | - | - | - | 87
COc1ccc(CCNc2nc(N3CCN(c4ccccn4)CC3)nc3nc[nH]c23)cc1 | - | - | - | -
